Test results reported in the supplement of paper PMC10849652.
The full data set covers some 8,800 targets. This sample favours those with a hit. About 0.5% of all pairs of compound and target were hits.

Columns and labels:
Experiment in all cases: log2 fold change, soluble protein after heating vs DMSO (PISA); higher = thermal stabilisation; K562 lysate, 10 uM; active = over 0.2 and 3.5 SD of the protein, either way, in both replicates (recomputed)
nilotinib = compound: Cc1cn(-c2cc(NC(=O)c3ccc(C)c(Nc4nccc(-c5cccnc5)n4)c3)cc(C(F)(F)F)c2)cn1 [nilotinib]
How it was run: (§1)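 The values are log-two fold changes in thermal stability compared with solvent controls and come from duplicates. They were obtained by TMTpro 16plex LC-MS/MS, with channel sums equalised, on the supernatant after 21,000xg for 90 min. That supernatant came from crude K562 extract at 1 mg/mL protein treated with 10 μM compound for 30 min, heated for 3 min across 48°C-58°C, pooled and brought to 0.5% NP-40 at 4°C.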

[1] = compound: Cc1nc(Nc2n[nH]c3c2CN(C(=O)N[C@H](CN(C)C)c2ccccc2)C3(C)C)c2sccc2n1
How it was run: as §1

dasatinib = compound: Cc1nc(Nc2ncc(C(=O)Nc3c(C)cccc3Cl)s2)cc(N2CCN(CCO)CC2)n1 [dasatinib]
How it was run: as §1

[2] = compound: Cc1ncc(-c2ccnc(Nc3ccc(S(C)(=O)=O)cc3)n2)n1C(C)C
How it was run: as §1

[3] = compound: Cn1cc(-c2ccc3c(c2)CCN3C(=O)Cc2cccc(C(F)(F)F)c2)c2c(N)ncnc21
How it was run: as §1

quisinostat = compound: Cn1cc(CNCC2CCN(c3ncc(C(=O)NO)cn3)CC2)c2ccccc21 [quisinostat]
How it was run: as §1

tipifarnib = compound: Cn1cncc1[C@@](N)(c1ccc(Cl)cc1)c1ccc2c(c1)c(-c1cccc(Cl)c1)cc(=O)n2C [tipifarnib]
How it was run: as §1

[4] = compound: NC(=O)Nc1cc(-c2cccc(F)c2)sc1C(=O)N[C@H]1CCCNC1
How it was run: as §1

[5] = compound: NC(=O)c1cnc(N[C@@H]2CCCC[C@@H]2N)nc1Nc1cccc(-n2nccn2)c1
How it was run: as §1

[6] = compound: NC1(c2ccc(-c3nc4ccn5c(=O)[nH]nc5c4cc3-c3ccccc3)cc2)CCC1
How it was run: as §1

[7] = compound: NCC(=O)Nc1ccc(-n2nc(C(F)(F)F)cc2-c2ccc3c(ccc4ccccc43)c2)cc1
How it was run: as §1

vorinostat = compound: O=C(CCCCCCC(=O)Nc1ccccc1)NO [vorinostat]
How it was run: as §1

silmitasertib = compound: O=C(O)c1ccc2c(c1)nc(Nc1cccc(Cl)c1)c1ccncc12 [silmitasertib]
How it was run: as §1

[8] = compound: O=C1NC(=O)C(c2cnc3ccccn23)=C1c1cn2c3c(cc(F)cc13)CN(C(=O)N1CCCCC1)CC2
How it was run: as §1

entospletinib = compound: c1cn2cc(-c3ccc4cn[nH]c4c3)nc(Nc3ccc(N4CCOCC4)cc3)c2n1 [entospletinib]
How it was run: as §1

Measured: log2 fold change

TCF3 (UniProt P15923)
inactive: nilotinib 0.028 | [1] -0.118 | dasatinib -0.018 | [2] -0.057 | [3] -0.139 | quisinostat 0.006 | tipifarnib -0.245 | [4] 0.055 | [5] -0.019 | [6] -0.003 | [7] -0.007 | vorinostat -0.141 | silmitasertib -0.031 | [8] 0 | entospletinib -0.03

TLK1 isoform 2 (UniProt Q9UKI8)
active: [1] 0.414 | vorinostat -0.369
inactive: nilotinib -0.044 | dasatinib -0.005 | [2] 0.188 | [3] -0.036 | quisinostat -0.23 | tipifarnib 0.023 | [4] 0.133 | [5] 0.035 | [6] -0.021 | [7] 0.001 | silmitasertib 0.117 | [8] 0.156 | entospletinib 0.04

TESC (UniProt Q96BS2)
inactive: nilotinib 0.031 | [1] -0.025 | dasatinib 0.053 | [2] 0.05 | [3] 0.02 | quisinostat 0.012 | tipifarnib 0.012 | [4] -0.036 | [5] -0.035 | [6] 0.049 | [7] -0.036 | vorinostat 0.058 | silmitasertib 0.103 | [8] -0.014 | entospletinib -0.111

TBC1D2B (UniProt Q9UPU7)
active: vorinostat -0.249
inactive: nilotinib -0.019 | [1] 0.038 | dasatinib -0.008 | [2] -0.07 | [3] 0.055 | quisinostat 0.007 | tipifarnib -0.087 | [4] 0.007 | [5] -0.021 | [6] 0.006 | [7] -0.007 | silmitasertib 0.049 | [8] -0.047 | entospletinib -0.061

TRIM44 (UniProt Q96DX7)
inactive: nilotinib -0.016 | [1] 0.001 | dasatinib 0.073 | [2] -0.036 | [3] -0.008 | quisinostat 0.035 | tipifarnib 0.006 | [4] 0.023 | [5] -0.011 | [6] 0.044 | [7] 0.024 | vorinostat -0.031 | silmitasertib 0.062 | [8] -0.015 | entospletinib -0.051

TJP1 isoform 2 (UniProt Q07157)
inactive: nilotinib -0.003 | [1] 0.004 | dasatinib 0.036 | [2] 0.006 | [3] -0.013 | quisinostat -0.011 | tipifarnib -0.005 | [4] -0.019 | [5] 0.022 | [6] -0.041 | [7] 0.029 | vorinostat 0.041 | silmitasertib -0.035 | [8] -0.023 | entospletinib -0.043

TUBB1 (UniProt Q9H4B7)
inactive: nilotinib 0.095 | [1] -0.013 | dasatinib -0.043 | [2] -0.004 | [3] 0.002 | quisinostat 0.079 | tipifarnib 0.03 | [4] 0.009 | [5] -0.006 | [6] -0.019 | [7] -0.038 | silmitasertib -0.003 | [8] 0.033 | entospletinib 0.011
active: vorinostat -0.326

TUBA1C (UniProt Q9BQE3)
Chain of UniProt Q9BQE3 (Q9BQE3 whole entry, looked up): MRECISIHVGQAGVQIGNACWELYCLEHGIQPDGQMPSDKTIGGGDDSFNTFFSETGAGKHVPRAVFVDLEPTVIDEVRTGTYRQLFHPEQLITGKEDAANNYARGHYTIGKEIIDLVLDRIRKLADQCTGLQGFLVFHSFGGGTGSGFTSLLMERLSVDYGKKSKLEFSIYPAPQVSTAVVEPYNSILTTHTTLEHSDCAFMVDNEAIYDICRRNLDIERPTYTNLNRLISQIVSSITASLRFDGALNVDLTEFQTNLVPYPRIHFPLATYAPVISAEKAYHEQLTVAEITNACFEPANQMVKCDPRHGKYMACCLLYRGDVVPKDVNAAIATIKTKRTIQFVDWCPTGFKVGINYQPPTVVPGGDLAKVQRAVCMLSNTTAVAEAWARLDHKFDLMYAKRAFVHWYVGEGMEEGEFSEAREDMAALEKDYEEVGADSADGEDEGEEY
active: vorinostat -0.256
inactive: nilotinib -0.001 | [1] 0.021 | dasatinib -0.017 | [2] 0.006 | [3] 0.018 | quisinostat -0.038 | tipifarnib -0.007 | [4] 0.014 | [5] -0.006 | [6] -0.052 | [7] 0.019 | silmitasertib 0.013 | [8] 0.006 | entospletinib -0.014

TFCP2 (UniProt Q12800)
inactive: nilotinib 0.042 | [1] 0.023 | dasatinib -0.015 | [2] 0.023 | [3] 0.02 | quisinostat -0.072 | tipifarnib -0.022 | [4] 0.066 | [5] 0.066 | [6] -0.059 | [7] -0.072 | silmitasertib 0.045 | [8] 0.029 | entospletinib 0.051
active: vorinostat -0.465

TUBGCP2 isoform 4 (UniProt Q9BSJ2)
inactive: nilotinib -0.016 | [1] 0.012 | dasatinib -0.058 | [2] 0.012 | [3] 0.064 | quisinostat -0.091 | tipifarnib -0.001 | [4] 0.037 | [5] 0 | [6] -0.016 | [7] 0.03 | silmitasertib 0.051 | [8] 0.046 | entospletinib 0.042
active: vorinostat -0.32

UFM1 (UniProt P61960)
Chain of UniProt P61960 (P61960 whole entry, looked up): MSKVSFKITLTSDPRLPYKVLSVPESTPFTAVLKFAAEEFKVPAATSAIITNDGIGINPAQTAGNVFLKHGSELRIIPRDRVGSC
inactive: nilotinib 0.042 | [1] 0 | dasatinib -0.037 | [2] 0.107 | [3] -0.032 | quisinostat 0.321 | tipifarnib 0.088 | [4] -0.116 | [5] -0.063 | [6] 0.043 | [7] -0.247 | vorinostat 0.036 | silmitasertib -0.074 | [8] -0.109 | entospletinib -0.011

UBR5 (UniProt O95071)
Chain of UniProt O95071 (O95071 whole entry, looked up): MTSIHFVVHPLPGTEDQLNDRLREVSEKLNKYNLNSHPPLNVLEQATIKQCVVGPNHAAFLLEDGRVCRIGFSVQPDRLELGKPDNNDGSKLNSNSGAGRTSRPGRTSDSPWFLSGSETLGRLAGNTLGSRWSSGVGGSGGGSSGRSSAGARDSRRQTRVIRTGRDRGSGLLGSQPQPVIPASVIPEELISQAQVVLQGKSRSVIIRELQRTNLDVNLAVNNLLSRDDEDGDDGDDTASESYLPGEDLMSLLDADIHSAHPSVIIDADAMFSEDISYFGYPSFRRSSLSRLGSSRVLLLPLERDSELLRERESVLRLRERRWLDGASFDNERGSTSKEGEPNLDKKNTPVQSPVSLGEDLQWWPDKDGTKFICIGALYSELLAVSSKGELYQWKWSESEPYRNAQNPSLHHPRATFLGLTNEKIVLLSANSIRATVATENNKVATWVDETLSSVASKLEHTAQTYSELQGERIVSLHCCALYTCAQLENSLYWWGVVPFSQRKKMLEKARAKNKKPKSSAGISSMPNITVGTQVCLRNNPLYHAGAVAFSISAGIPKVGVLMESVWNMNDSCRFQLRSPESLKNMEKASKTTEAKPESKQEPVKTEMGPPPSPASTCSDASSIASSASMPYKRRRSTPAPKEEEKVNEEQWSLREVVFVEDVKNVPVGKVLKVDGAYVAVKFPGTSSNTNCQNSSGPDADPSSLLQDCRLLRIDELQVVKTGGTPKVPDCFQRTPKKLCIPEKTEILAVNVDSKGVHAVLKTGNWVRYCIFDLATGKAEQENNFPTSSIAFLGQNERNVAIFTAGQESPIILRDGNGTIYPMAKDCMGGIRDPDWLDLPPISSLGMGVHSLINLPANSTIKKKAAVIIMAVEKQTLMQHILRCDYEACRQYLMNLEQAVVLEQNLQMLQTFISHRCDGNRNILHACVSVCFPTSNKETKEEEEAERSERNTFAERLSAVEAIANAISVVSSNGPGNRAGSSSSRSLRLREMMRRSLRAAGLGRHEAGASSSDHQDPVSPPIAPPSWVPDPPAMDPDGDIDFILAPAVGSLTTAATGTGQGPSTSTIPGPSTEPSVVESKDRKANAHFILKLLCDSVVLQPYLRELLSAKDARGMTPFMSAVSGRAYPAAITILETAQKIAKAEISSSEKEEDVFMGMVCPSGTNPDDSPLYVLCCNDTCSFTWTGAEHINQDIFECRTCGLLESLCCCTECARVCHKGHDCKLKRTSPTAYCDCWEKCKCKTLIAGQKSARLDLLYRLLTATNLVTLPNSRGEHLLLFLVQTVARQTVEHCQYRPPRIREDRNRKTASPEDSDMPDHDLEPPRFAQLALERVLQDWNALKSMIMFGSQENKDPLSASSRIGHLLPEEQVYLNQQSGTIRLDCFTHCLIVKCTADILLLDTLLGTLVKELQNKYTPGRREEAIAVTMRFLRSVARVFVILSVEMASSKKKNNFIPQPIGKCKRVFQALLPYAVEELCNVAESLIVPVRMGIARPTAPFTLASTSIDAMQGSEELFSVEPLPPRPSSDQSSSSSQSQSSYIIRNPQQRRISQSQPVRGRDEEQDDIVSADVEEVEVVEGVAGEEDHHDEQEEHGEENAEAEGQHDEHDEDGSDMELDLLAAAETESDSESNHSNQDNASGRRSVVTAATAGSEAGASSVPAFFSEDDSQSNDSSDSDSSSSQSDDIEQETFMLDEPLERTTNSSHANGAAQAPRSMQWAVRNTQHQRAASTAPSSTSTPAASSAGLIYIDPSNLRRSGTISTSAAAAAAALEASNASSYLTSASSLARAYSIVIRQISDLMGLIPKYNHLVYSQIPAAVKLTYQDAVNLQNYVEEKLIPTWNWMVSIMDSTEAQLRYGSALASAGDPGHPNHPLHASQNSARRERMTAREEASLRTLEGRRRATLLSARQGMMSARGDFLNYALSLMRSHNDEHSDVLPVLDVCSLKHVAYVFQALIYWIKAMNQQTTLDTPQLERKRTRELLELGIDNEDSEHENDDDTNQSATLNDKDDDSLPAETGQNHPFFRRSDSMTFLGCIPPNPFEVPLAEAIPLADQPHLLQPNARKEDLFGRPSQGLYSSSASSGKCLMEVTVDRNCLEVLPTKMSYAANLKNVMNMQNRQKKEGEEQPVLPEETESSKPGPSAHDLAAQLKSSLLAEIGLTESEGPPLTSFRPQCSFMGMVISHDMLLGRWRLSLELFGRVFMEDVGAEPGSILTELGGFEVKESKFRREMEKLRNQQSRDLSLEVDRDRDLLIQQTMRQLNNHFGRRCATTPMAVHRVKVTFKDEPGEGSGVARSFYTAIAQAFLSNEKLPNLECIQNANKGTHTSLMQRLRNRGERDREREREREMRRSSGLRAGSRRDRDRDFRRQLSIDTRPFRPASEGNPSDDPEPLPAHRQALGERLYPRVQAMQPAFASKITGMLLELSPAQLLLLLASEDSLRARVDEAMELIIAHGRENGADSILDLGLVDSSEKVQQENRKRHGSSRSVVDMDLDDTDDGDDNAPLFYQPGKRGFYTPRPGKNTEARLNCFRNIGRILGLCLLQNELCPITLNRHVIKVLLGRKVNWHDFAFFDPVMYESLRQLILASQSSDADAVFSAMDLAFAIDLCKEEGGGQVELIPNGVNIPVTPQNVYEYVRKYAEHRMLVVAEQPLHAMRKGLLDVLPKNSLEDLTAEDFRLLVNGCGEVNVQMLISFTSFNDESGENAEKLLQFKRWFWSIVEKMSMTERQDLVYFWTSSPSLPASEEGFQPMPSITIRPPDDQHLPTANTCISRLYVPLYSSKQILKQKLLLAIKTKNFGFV
active: vorinostat -0.234
inactive: nilotinib 0.006 | [1] 0.027 | dasatinib -0.028 | [2] -0.019 | [3] 0.019 | quisinostat -0.059 | tipifarnib -0.02 | [4] 0.005 | [5] 0.013 | [6] -0.009 | [7] 0.009 | silmitasertib 0.011 | [8] -0.011 | entospletinib -0.006

TGOLN2 isoform 7 (UniProt O43493)
inactive: nilotinib -0.059 | [1] -0.004 | dasatinib 0.023 | [2] 0.021 | [3] 0.033 | quisinostat -0.029 | tipifarnib -0.087 | [4] 0.014 | [5] 0.019 | [6] 0.008 | [7] -0.02 | vorinostat 0.089 | silmitasertib 0.055 | [8] -0.047 | entospletinib -0.019

TBC1D23 (UniProt Q9NUY8)
Chain of UniProt Q9NUY8 (Q9NUY8 whole entry, looked up): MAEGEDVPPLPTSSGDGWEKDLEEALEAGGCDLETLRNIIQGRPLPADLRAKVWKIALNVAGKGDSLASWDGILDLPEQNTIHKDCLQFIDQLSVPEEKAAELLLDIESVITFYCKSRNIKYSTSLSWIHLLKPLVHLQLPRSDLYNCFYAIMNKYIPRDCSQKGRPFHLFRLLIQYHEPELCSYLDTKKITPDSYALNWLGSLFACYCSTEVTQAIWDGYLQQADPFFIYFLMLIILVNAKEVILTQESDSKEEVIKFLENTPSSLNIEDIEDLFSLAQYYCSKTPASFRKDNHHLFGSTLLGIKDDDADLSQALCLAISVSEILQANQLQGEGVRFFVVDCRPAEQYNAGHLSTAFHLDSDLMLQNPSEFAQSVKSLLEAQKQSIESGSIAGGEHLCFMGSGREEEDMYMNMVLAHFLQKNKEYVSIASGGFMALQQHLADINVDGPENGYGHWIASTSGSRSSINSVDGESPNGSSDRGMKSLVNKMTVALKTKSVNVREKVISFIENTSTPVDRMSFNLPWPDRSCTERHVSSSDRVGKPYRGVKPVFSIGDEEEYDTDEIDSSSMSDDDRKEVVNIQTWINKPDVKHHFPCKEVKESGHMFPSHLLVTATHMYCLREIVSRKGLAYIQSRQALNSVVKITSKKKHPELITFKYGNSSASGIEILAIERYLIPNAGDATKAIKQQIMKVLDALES
inactive: nilotinib 0.013 | [1] -0.018 | dasatinib -0.001 | [2] -0.005 | [3] -0.021 | quisinostat -0.028 | tipifarnib 0.018 | [4] 0.01 | [5] -0.032 | [6] -0.004 | [7] 0.031 | silmitasertib -0.023 | [8] -0.001 | entospletinib 0
active: vorinostat -0.252

TTI2 (UniProt Q6NXR4)
active: vorinostat -0.303
inactive: nilotinib 0.022 | [1] 0.029 | dasatinib -0.051 | [2] 0.044 | [3] 0.01 | quisinostat -0.009 | tipifarnib -0.018 | [4] -0.003 | [5] 0.049 | [6] -0.013 | [7] 0.05 | silmitasertib 0.015 | [8] 0.034 | entospletinib 0.005

TMEM263 (UniProt Q8WUH6)
inactive: nilotinib 0.151 | [1] 0.153 | dasatinib -0.134 | [2] -0.079 | [3] 0.011 | quisinostat 0.021 | [4] 0.063 | [5] -0.021 | [6] -0.154 | [7] 0.053 | vorinostat 0.289 | silmitasertib -0.15 | [8] -0.113 | entospletinib -0.034
active: tipifarnib -0.512

TMEM97 (UniProt Q5BJF2)
inactive: nilotinib 0.098 | [1] 0.053 | dasatinib 0.018 | [2] 0.124 | [3] -0.005 | quisinostat 0.046 | tipifarnib 0.057 | [4] 0.011 | [5] -0.034 | [6] 0.023 | [7] -0.016 | vorinostat 0.152 | silmitasertib -0.039 | [8] 0.071 | entospletinib 0.004

UBIAD1 (UniProt Q9Y5Z9)
inactive: nilotinib 0.14 | [1] -0.014 | dasatinib 0.117 | [2] 0.125 | [3] -0.014 | quisinostat 0.096 | tipifarnib 0.04 | [4] -0.019 | [5] -0.034 | [6] -0.027 | [7] -0.061 | vorinostat 0.042 | silmitasertib 0.04 | [8] 0.032 | entospletinib 0.058

TFIP11 (UniProt Q9UBB9)
Chain of UniProt Q9UBB9 (Q9UBB9 whole entry, looked up): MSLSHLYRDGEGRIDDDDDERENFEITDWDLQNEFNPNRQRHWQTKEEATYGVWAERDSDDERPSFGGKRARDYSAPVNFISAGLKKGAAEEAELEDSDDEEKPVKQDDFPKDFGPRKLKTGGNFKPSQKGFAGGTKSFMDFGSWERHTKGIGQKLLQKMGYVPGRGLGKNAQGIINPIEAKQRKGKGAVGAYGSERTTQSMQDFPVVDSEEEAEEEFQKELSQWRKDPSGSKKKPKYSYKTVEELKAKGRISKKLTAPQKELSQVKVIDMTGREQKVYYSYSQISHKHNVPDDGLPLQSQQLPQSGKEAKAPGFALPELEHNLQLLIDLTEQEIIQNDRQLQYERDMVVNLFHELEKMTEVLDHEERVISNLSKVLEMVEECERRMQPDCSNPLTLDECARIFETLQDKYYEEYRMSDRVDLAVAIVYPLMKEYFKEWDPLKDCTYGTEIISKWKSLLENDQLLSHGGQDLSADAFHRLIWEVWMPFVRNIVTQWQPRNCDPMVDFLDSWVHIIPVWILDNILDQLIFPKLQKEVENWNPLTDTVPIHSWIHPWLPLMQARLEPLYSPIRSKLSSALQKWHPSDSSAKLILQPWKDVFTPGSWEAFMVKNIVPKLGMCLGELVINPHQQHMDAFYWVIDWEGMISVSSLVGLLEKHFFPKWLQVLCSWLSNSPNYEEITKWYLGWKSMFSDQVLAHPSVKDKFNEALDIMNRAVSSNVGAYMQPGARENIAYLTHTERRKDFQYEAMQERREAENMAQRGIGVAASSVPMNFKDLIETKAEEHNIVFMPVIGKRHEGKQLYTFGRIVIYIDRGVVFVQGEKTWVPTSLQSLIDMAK
inactive: nilotinib 0.004 | [1] 0.003 | dasatinib -0.059 | [2] 0.035 | [3] 0.01 | quisinostat -0.067 | tipifarnib -0.005 | [4] 0.048 | [5] 0 | [6] -0.004 | [7] -0.001 | vorinostat -0.06 | silmitasertib 0.013 | [8] 0.001 | entospletinib 0.067

TTI1 (UniProt O43156)
inactive: nilotinib -0.007 | [1] 0.004 | dasatinib 0.005 | [2] 0.001 | [3] 0.016 | quisinostat -0.047 | tipifarnib -0.015 | [4] -0.003 | [5] 0.01 | [6] -0.001 | [7] -0.037 | silmitasertib 0.089 | [8] -0.019 | entospletinib -0.017
active: vorinostat -0.452

TTMP isoform 3 (UniProt Q5BVD1)
Chain of UniProt Q5BVD1 (Q5BVD1 whole entry, looked up): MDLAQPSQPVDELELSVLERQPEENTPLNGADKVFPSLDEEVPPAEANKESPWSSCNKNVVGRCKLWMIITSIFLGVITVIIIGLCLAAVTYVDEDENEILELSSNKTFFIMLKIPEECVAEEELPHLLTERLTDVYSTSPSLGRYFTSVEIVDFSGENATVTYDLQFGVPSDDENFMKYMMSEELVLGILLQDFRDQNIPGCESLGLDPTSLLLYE
inactive: nilotinib 0.118 | [1] -0.023 | dasatinib -0.079 | [2] -0.022 | [3] -0.046 | quisinostat -0.475 | tipifarnib -0.089 | [4] 0.048 | [5] 0.116 | [6] -0.113 | [7] 0.253 | vorinostat 0.191 | silmitasertib -0.074 | [8] 0.167 | entospletinib -0.032
